In PubChem BioAssay AID651717 (Broad Institute, 2012):
The campaign covered roughly 1,200 compounds. About 950 (79%) were called active.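 The calls were made as follows: active = signal rises and fitted curve reaches 40% activity at or below the top valid tested dose, in every replicate test; inconclusive = replicate tests give mixed calls; inactive = the rest, including activity in the opposite direction.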 The set was probably picked from earlier hits. A selection follows. Measured potencies and affinities stand elsewhere.

Assay: compounds raising Bmi1 reporter signal – mouse embryonic stem cells, luciferase, cherry-pick, esBAF inhibitor project, dose response (AID 651717);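 also: luciferase knocked into Bmi1 locus with EF-1a renilla as cell number control; rising ratio signals esBAF inhibition which derepresses Bmi1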
Details: mESC Bmi1-luciferase reporter, firefly/renilla ratio, 24 h, hits give high values; at 35 µM unless noted

**Q.** With `Cc1ccc(-n2nc(C(=O)c3ccccc3)n3c(=O)cc(-c4ccccc4)nc23)cc1` as the compound, how does the max activity read?
**A.** The max activity was 5.74% [at 16 µM] (inactive).

**Q.** With `Cc1ccc(C(=O)Nc2nc(=O)n(C(=O)c3ccccc3C)s2)cc1` as the compound, how does the max activity read?
**A.** Its max activity is 38.3% [at 16 µM] (inactive).

**Q.** For `CC(C)c1ccc(NC(=O)C(c2ccccc2)N2CC(=O)Nc3ccccc32)cc1` (stereo unspecified), which max activity is on record?
**A.** Its max activity is 10.6% (inactive).

**Q.** Which max activity does the source give for `C[C@@H]1CN([C@@H](C)CO)C(=O)c2cc(NC(=O)Nc3ccc4c(c3)OCO4)ccc2O[C@@H](C)CCCCO[C@@H]1CN(C)C(=O)Nc1ccc2c(c1)OCO2` here?
**A.** Its max activity is 18.2% (inactive).

**Q.** Which max activity does the source give for `C[C@@H]1CN([C@@H](C)CO)C(=O)c2cc(NC(=O)Nc3ccc4c(c3)OCO4)ccc2O[C@H]1CN(C)C(=O)Nc1ccc(C(F)(F)F)cc1` here?
**A.** Its max activity is -14.9% (inactive).

**Q.** With `C[C@@H]1CCCCO[C@@H](CN(C)C(=O)Nc2ccc3c(c2)OCO3)[C@H](C)CN([C@H](C)CO)C(=O)c2cc(NC(=O)Nc3ccc4c(c3)OCO4)ccc2O1` as the compound, how does the max activity read?
**A.** The max activity was 17.2% [at 16 µM] (inactive).

**Q.** For `C[C@H](CO)N1C[C@H](C)[C@@H](CN(C)C(=O)Nc2ccc3c(c2)OCO3)OCCCC[C@H](C)Oc2ccc(NC(=O)Nc3ccc4c(c3)OCO4)cc2C1=O`, which max activity is on record?
**A.** Its max activity is 12.8% (inactive).

**Q.** Which max activity does the source give for `O=C(CCCc1ccccc1)Nc1ccccc1C(F)(F)F` here?
**A.** The max activity was 21.6% (inactive).

**Q.** With `C[C@@H]1CN([C@@H](C)CO)C(=O)c2cc(NC(=O)Nc3ccc4c(c3)OCO4)ccc2O[C@@H](C)CCCCO[C@H]1CN(C)C(=O)Nc1ccccc1` as the compound, how does the max activity read?
**A.** Its max activity is 33.3% (inactive).

**Q.** With `C[C@@H]1CCCCO[C@H](CN(C)C(=O)Nc2ccc(F)cc2)[C@H](C)CN([C@@H](C)CO)C(=O)c2cc(NC(=O)Nc3ccc4c(c3)OCO4)ccc2O1` as the compound, how does the max activity read?
**A.** The max activity was 7.08% [at 1 µM] (inactive).

**Q.** With `O=S(=O)(c1cccs1)N1CN(Cc2ccc(Cl)cc2)c2nc3ccccc3nc21` as the compound, how does the max activity read?
**A.** Its max activity is -33.7% (inactive).

**Q.** For `COc1ccc(-c2nn(-c3ccccc3)cc2/C=C(\CC(=O)O)c2nc3ccccc3s2)cc1OC`, which max activity is on record?
**A.** Its max activity is 26.9% (inactive).

**Q.** With `C[C@@H]1CCCCO[C@@H](CN(C)S(=O)(=O)c2cn(C)cn2)[C@H](C)CN([C@H](C)CO)C(=O)c2cc(NC(=O)Nc3ccc4c(c3)OCO4)ccc2O1` as the compound, how does the max activity read?
**A.** Its max activity is -9.02% [at 2.1 µM] (inactive).

**Q.** For `CN(c1ccc(O)cc1)S(=O)(=O)c1ccc2ccccc2c1`, which max activity is on record?
**A.** The max activity was 14.3% [at 8 µM] (inactive).

**Q.** With `CCCN(Cc1ccc(C)cc1)C(=O)c1ccc(CNS(=O)(=O)c2ccc(C(C)=O)cc2)cc1` as the compound, how does the max activity read?
**A.** Its max activity is 33.1% [at 16 µM] (inactive).

**Q.** Which max activity does the source give for `COc1cccc(CN(C(=O)c2cc3ccccc3oc2=O)C2CC2)c1` here?
**A.** Its max activity is 35% [at 8 µM] (inactive).

**Q.** With `O=C1NC[C@H](c2ccccc2)OC(=O)[C@@H](Cc2ccc(F)cc2)C/C=C\C[C@H]1CC(=O)N(CCO)Cc1ccccc1` as the compound, how does the max activity read?
**A.** Its max activity is 25.5% (inactive).

**Q.** With `COC(=O)c1ccc2c(=O)n(CC3CCCO3)c(SCC(=O)Nc3ccccc3Cl)nc2c1` (stereo unspecified) as the compound, how does the max activity read?
**A.** Its max activity is 24.8% [at 8 µM] (inactive).

**Q.** For `C[C@@H]1CCCCO[C@@H](CN(C)C(=O)Nc2cccc3ccccc23)[C@H](C)CN([C@H](C)CO)C(=O)c2cc(NC(=O)C3CCCCC3)ccc2O1`, which max activity is on record?
**A.** Its max activity is 28.2% [at 16 µM] (inactive).

**Q.** For `COc1ccc(CNC(=O)N(C)C[C@@H]2OCc3ccccc3-c3c(n(C)c4ccccc34)C(=O)N([C@H](C)CO)C[C@@H]2C)cc1`, which max activity is on record?
**A.** Its max activity is -26.4% [at 30 µM] (inactive).

**Q.** With `COc1ccc(-c2cc(C(=O)N3CCCCCC3)no2)cc1OC` as the compound, how does the max activity read?
**A.** The max activity was 32.3% (inactive).

**Q.** Which max activity does the source give for `CS(=O)(=O)NN1C(=O)c2ccccc2NC1c1cc2ccccc2nc1Cl` (stereo unspecified) here?
**A.** Its max activity is 18.4% (inactive).

**Q.** For `COc1ccc(C(=O)O/N=C(\N)c2ccc(OC)c(OC)c2)c(OC)c1`, which max activity is on record?
**A.** The max activity was 34.8% (inactive).

**Q.** For `O=C(NCC[C@@H]1CC[C@@H](NC(=O)Nc2cc(F)ccc2F)[C@H](CO)O1)Nc1ccc(Cl)cc1`, which max activity is on record?
**A.** The max activity was -11.9% [at 16 µM] (inactive).

**Q.** Which max activity does the source give for `O=C(NCC[C@@H]1CC[C@H](NC(=O)Nc2cc(F)ccc2F)[C@H](CO)O1)Nc1ccc(Cl)cc1` here?
**A.** Its max activity is 29.7% (inactive).

**Q.** With `C[C@@H]1CN([C@H](C)CO)C(=O)c2c(c3ccccc3n2C)-c2ccccc2CO[C@H]1CN(C)C(=O)Nc1ccc2c(c1)OCO2` as the compound, how does the max activity read?
**A.** Its max activity is -14.5% (inactive).

**Q.** Which max activity does the source give for `CC(C)c1ccc(NC(=O)c2ccccc2NC(=O)C2CCCCC2C(=O)O)cc1` (stereo unspecified) here?
**A.** The max activity was 41% (inactive).

**Q.** With `Cc1cccc(NC2SC(=O)N(c3ccccc3)C2=O)c1` (stereo unspecified) as the compound, how does the max activity read?
**A.** The max activity was 37.5% (inactive).

**Q.** With `O=C(/C=C/NNC(=O)c1ccccc1O)c1ccccc1` as the compound, how does the max activity read?
**A.** Its max activity is 4.98% [at 4.2 µM] (inactive).

**Q.** With `CCn1c(CCNC(=O)c2cccs2)nnc1SCC(=O)Nc1nc(-c2ccccc2)cs1` as the compound, how does the max activity read?
**A.** The max activity was 32.7% (inactive).

**Q.** For `C[C@@H]1CCCCO[C@@H](CN(C)C(=O)Nc2ccccc2)[C@@H](C)CN([C@@H](C)CO)C(=O)c2cc(NC(=O)Nc3ccc4c(c3)OCO4)ccc2O1`, which max activity is on record?
**A.** The max activity was 13.1% [at 16 µM] (inactive).

**Q.** With `C[C@@H]1CCCCO[C@@H](CN(C)C(=O)Nc2cccc3ccccc23)[C@H](C)CN([C@H](C)CO)C(=O)c2cc(NC(=O)Cc3ccccc3)ccc2O1` as the compound, how does the max activity read?
**A.** Its max activity is -4.4% [at 2.1 µM] (inactive).

**Q.** For `Brc1ccc(N=C/C=C/C=C/Nc2ccc(Br)cc2)cc1`, which max activity is on record?
**A.** The max activity was 9.66% [at 4.2 µM] (inactive).

**Q.** Which max activity does the source give for `C[C@H](CO)N1C[C@H](C)[C@@H](CN(C)S(=O)(=O)c2cccs2)Oc2c(NC(=O)Nc3ccc4c(c3)OCO4)cccc2C1=O` here?
**A.** Its max activity is -24.2% (inactive).

**Q.** For `OC(c1ccccc1)c1ncc(-c2ccccc2F)[nH]1` (stereo unspecified), which max activity is on record?
**A.** Its max activity is -21.5% (inactive).

**Q.** With `CCc1ccc(C(O)c2ncc(-c3cccc(F)c3)[nH]2)cc1` (stereo unspecified) as the compound, how does the max activity read?
**A.** Its max activity is -31.3% (inactive).

**Q.** Which max activity does the source give for `COc1cccc(-c2cnc(C(O)c3ccc(F)cc3)[nH]2)c1` (stereo unspecified) here?
**A.** The max activity was 32% [at 8 µM] (inactive).

**Q.** For `Cc1ccc(S(=O)(=O)N2CCOCC2)cc1C(=O)Nc1ccc(-c2cn3ccsc3n2)cc1`, which max activity is on record?
**A.** Its max activity is -8.19% (inactive).

**Q.** With `CC(C)c1ccc(Nc2ncc3c(n2)CCN(C(=O)Nc2ccc(F)c(Cl)c2)C3)cc1` as the compound, how does the max activity read?
**A.** Its max activity is 20.6% (inactive).

**Q.** For `N#Cc1cccc(NC(=O)c2cc(C3CCCCN3S(=O)(=O)c3cccc4cccnc34)on2)c1` (stereo unspecified), which max activity is on record?
**A.** Its max activity is -16.3% (inactive).

**Q.** For `O=C(Nc1ccc(F)c(Cl)c1)c1cc(C2CCCN(S(=O)(=O)c3cccc4cccnc34)C2)on1` (stereo unspecified), which max activity is on record?
**A.** Its max activity is 29.2% [at 16 µM] (inactive).
